Source: PubChem BioAssay
A selection: hits, their analogues and other compounds. The true share with any hit is near 6.9%.
Cy5 interf NS3h = Cy5 fluorescence quenchers or enhancers, artefact control for HCV NS3 helicase inhibitor project, biochemical, ChemBridge library, Cy5 readout; AID 720488, 2013; hit rate 6% among 16,000; Cy5-dT15 DNA with NS3h, fluorescence interference; actives lie on both sides; signal over control mean, under 1 quenches; fluorescence interference ratio at 100 µM;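 active = compound fluorescence over control fluorescence at most 0.8, a quencher, or at least a set upper limit, an enhancer; inactive = ratio between 0.8 and the set upper limit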
NS3h inh CB = HCV NS3 helicase inhibitors, primary screen, biochemical, fluorescence polarization, ChemBridge library | hit rate 1.6% among 16,000 | NS3h Cy5-dT15 DNA binding | Hepatitis C virus NS3 helicase | inhibition, % at 100 µM;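 active = inhibition above the average over every tested compound plus 3 SD, cut at about 40% in these data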
HCV NS3h conf = HCV NS3 helicase inhibitors, retest, confirmation, biochemical, fluorescence polarization, ChemBridge library. shares compounds with NS3h inh CB. NS3h binding to Cy5-dT15 DNA. inhibition, % at 100 µM. hit rate 20% among 240. AID 720485, 2013;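 active = percent inhibition of 50% or more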
SSB-DNA FP CB = E. coli SSB-DNA binding inhibitors, counter-screen for HCV NS3 helicase inhibitor project, biochemical, fluorescence polarization, selected ChemBridge compounds. AID 720486, 2013. E. coli SSB binding Cy5-dT15. hit rate 40% among 240. shares compounds with NS3h inh CB. inhibition, % at 100 µM;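 active = inhibition of at least 50%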;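 note: displacers lower Cy5 polarization so higher inhibition means more SSB displaced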
Target sequence (P0AGE0 whole entry, looked up): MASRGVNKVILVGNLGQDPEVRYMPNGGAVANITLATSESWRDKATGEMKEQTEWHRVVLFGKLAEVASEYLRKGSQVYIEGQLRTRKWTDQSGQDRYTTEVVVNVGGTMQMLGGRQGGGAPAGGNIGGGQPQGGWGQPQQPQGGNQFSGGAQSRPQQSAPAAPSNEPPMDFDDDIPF
Cy5 SSB interf = Cy5 fluorescence interference with SSB-bound oligo, artefact control for HCV NS3 helicase inhibitor project, biochemical, E. coli SSB, selected ChemBridge compounds | hit rate 8% among 240 | fluorescence interference ratio at 100 µM | Cy5-dT15/E. coli SSB fluorescence interference; actives lie on both sides | shares compounds with NS3h inh CB;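 active = fluorescence interference ratio at or above 1.2, signal boosting, or at or below 0.8, signal quenching; inactive = ratio between 0.8 and 1.2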;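 note: ratio of compound well signal to mean negative control signal so 1 means no effect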
Cy5 interf conf = Cy5-DNA-NS3h complex fluorescence interference, confirmation, artefact control for HCV NS3 helicase inhibitor project, biochemical, ChemBridge library. fluorescence interference ratio at 100 µM, hits read low. Cy5-dT15 DNA/NS3h fluorescence interference counterscreen. hit rate 44% among 240. AID 720489, 2013. shares compounds with NS3h inh CB;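 active = fluorescence interference ratio at or below 0.8 quencher or at or above a set limitenhancer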;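 note: ratio of compound fluorescence to mean of negative controls so 1 means no interference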
The depositor's hits bear a star; / = not tested or not shown.

SMILES	Cy5 interf NS3h	NS3h inh CB	HCV NS3h conf	SSB-DNA FP CB	Cy5 SSB interf	Cy5 interf conf
Cc1cc(C)cc(N2C(=O)NC(=O)/C(=C\c3cc(Br)c(O)c([N+](=O)[O-])c3)C2=O)c1	0.985	35.5	27.7	52.7*	0.946	0.991
Cc1ccc(NC(=O)CN(c2cc(Cl)cc(Cl)c2)S(C)(=O)=O)cc1	0.989	7.1	/	/	/	/
COc1cccc(NC(=O)COc2cc(C)c(Cl)c(C)c2)c1	0.877	10.5	/	/	/	/
COc1ccc([N+](=O)[O-])cc1-c1ccc(/C=C2\C(=O)NC(=O)N(c3ccc(Cl)cc3)C2=O)o1	1.09	20.4	/	/	/	/
N#Cc1c(N)[nH]c(=S)c(C#N)c1-c1cccc(F)c1	0.967	-9.4	/	/	/	/
COc1cc(C=Nc2ccc(C)cc2C)ccc1O	0.945	6.1	/	/	/	/
C/C(=N/N=C1\NC(=O)C(CC(=O)Nc2ccccc2C(F)(F)F)S1)c1ccccc1 (stereo unspecified)	1.18	-18.3	/	/	/	/
COc1ccc(C)cc1NS(=O)(=O)c1ccc(NC(C)=O)cc1	0.986	-0.6	/	/	/	/
CCOC(=O)C1CCCN(C2CC(=O)N(c3ccc(C)cc3)C2=O)C1 (stereo unspecified)	1.25*	7.2	/	/	/	/
CCOC(=O)c1ccc(NC(=O)C2CC(=O)N(c3ccc(F)cc3)C2)cc1 (stereo unspecified)	0.89	-9.5	/	/	/	/
O=C(CSc1nc2ccc([N+](=O)[O-])cc2[nH]1)Nc1ccc2c(c1)OCO2	0.605*	12.4	/	/	/	/
O=C(O)CCCc1nc2ccccc2[nH]1	0.729*	1.2	/	/	/	/
CCOc1cccc(C(=O)Nc2ccc3nn(-c4ccc(F)cc4)nc3c2)c1	1.06	-24.4	/	/	/	/
O=C1NC(=O)N(c2ccc(Cl)cc2)C(=O)/C1=C/c1cc(I)c(O)c([N+](=O)[O-])c1	1.02	77.5*	42.5	91.5*	0.924	0.959
Cc1ccc2oc(Nc3nc(C)cc(=O)[nH]3)nc2c1	1.03	7.9	/	/	/	/
O=C1C(=O)N(c2nc3ccccc3s2)C(c2ccccc2Cl)C1=C(O)c1ccccc1 (stereo unspecified)	1.02	38.8	-4.0	-1.9	1.01	0.761*
O=C1C=CC(=O)N1c1cccc([N+](=O)[O-])c1	0.903	62.9*	65.8*	9.0	0.993	0.921
N#Cc1c(N)c(C#N)c(-c2ccco2)c2c1CCCC2	0.963	31.9	17.1	21.1	0.98	0.918
O=C(c1ccc(S(=O)(=O)N2CCCC2)cc1)N1CCN(c2ccccc2)CC1	0.912	4.1	/	/	/	/
COC(=O)c1cccc(N2C(=O)C=CC2=O)c1	0.949	46.1*	36.2	-1.9	0.975	0.73*
CCOc1ccc(NC(=O)CC2S/C(=N/N=C(/C)c3ccc(Cl)cc3)NC2=O)cc1 (stereo unspecified)	1.12	0.0	/	/	/	/
CC1=NN(C(=O)c2ccc(Cl)cc2)C(O)(c2cccnc2)C1 (stereo unspecified)	0.964	-3.5	/	/	/	/
COc1ccccc1OCC(=O)Nc1ccc(S(N)(=O)=O)cc1	1.01	2.3	/	/	/	/
CCOc1ccc(-n2nc3ccc(NC(=O)c4ccc(Cl)cc4)cc3n2)cc1	0.642*	15.2	/	/	/	/
O=c1[nH]c(=O)n(-c2ccccc2Cl)c(O)c1C=Nc1ccc(Cl)cc1	0.95	20.8	/	/	/	/
SMILES	Cy5 interf NS3h	NS3h inh CB	HCV NS3h conf	SSB-DNA FP CB	Cy5 SSB interf	Cy5 interf conf
COC(=O)c1ccc(/C=C2\SC(=Nc3ccc(Br)cc3)NC2=O)cc1	0.992	8.7	/	/	/	/
C=CCN1C(=O)/C(=C\c2ccc(OCc3cccc4ccccc34)cc2)SC1=S	1.14	4.4	/	/	/	/
Cc1cc(C)c([N+](=O)[O-])cc1-c1ccc(/C=c2\sc3nc4ccccc4n3c2=O)o1	1.56*	120.8*	14.0	32.0	0.933	0.828
COc1cc(N2C(=O)NC(=O)/C(=C\c3cc(I)c(O)c(OC)c3)C2=O)c(OC)cc1Cl	0.845	8.8	/	/	/	/
COC(=O)CN1C(=O)/C(=C\C=C\c2ccccc2)SC1=S	1.05	7.4	/	/	/	/
O=C(Nc1cccc(Cl)c1)Nc1nnc(Cc2ccc(Cl)cc2Cl)s1	1.08	-1.6	/	/	/	/
CCc1ccccc1NC(=O)C(CC)c1ccccc1 (stereo unspecified)	1.03	11.8	/	/	/	/
COc1ccc(CN2C(=O)NC(=O)/C(=C\C=C\c3ccco3)C2=O)cc1	0.898	18.8	/	/	/	/
Cc1ccc2c(c1)C1C=CCC1C(C(=O)O)N2 (stereo unspecified)	1.2*	93.5*	75.3*	106.1*	1.41*	0.924
CCCCOC(=O)c1ccc(NC(=O)c2ccc(-c3cccc([N+](=O)[O-])c3)o2)cc1	1.07	4.1	/	/	/	/
O=C(CSc1nc2ccc([N+](=O)[O-])cc2[nH]1)c1ccc(Br)cc1	0.61*	24.5	/	/	/	/
O=C1c2ccccc2C(=O)N1N1C(=O)c2cccc([N+](=O)[O-])c2C1=O	1.04	1.9	/	/	/	/
Cc1cc(C)cc(-n2c(C)cc(/C=C3\NC(=S)NC3=O)c2C)c1	0.932	8.2	/	/	/	/
O=C(NCCCN1CCOCC1)/C(=C/c1ccc(-c2cccc([N+](=O)[O-])c2)o1)NC(=O)c1ccccc1	0.866	5.2	/	/	/	/
Cc1ccccc1NC1=C(Cl)C(=O)N(c2cccc(C)c2C)C1=O	0.962	15.4	/	/	/	/
O=C1NC(=O)N(c2ccccc2)C(=O)/C1=C\c1ccc(-c2cccc(C(=O)O)c2)o1	0.984	50.8*	38.3	52.7*	0.919	0.921
Cc1cccc(NC(=O)c2ccccc2NC(=O)/C=C\c2ccco2)c1C	0.931	4.6	/	/	/	/
CN(C)c1ccc(/C=C2\C(=O)Oc3ccccc3C2=O)cc1	1.14	26.0	/	/	/	/
COc1cc(/C=C2\C(=O)NN(c3ccccc3)C2=O)cc(Br)c1OCC(=O)O	1.06	29.0	/	/	/	/
CCOC(=O)c1ccc(N2NC(=O)/C(=C/c3cc(Br)ccc3O)C2=O)cc1	0.685*	-13.7	/	/	/	/
CC(=O)Nc1sc2c(c1C(=O)Nc1ccccc1C)CCC2	0.935	-4.2	/	/	/	/
O=[N+]([O-])c1ccc(C=NCC2OCCc3ccccc32)cc1 (stereo unspecified)	0.949	0.3	/	/	/	/
CCOC(=O)COc1ccc2oc(C)c(C(=O)OC(C)C)c2c1	0.855	13.7	/	/	/	/
CCOc1ccc(N2C(=O)C=CC2=O)c([N+](=O)[O-])c1	0.971	63.8*	46.8	4.1	0.966	0.951
Cc1cc(-c2ccc(C)o2)c(C#N)c(SCC(=O)c2ccccc2)n1	0.998	-5.2	/	/	/	/
O=C(C=C(O)c1cccc([N+](=O)[O-])c1)C(F)(F)F	0.913	2.6	/	/	/	/
O=C1/C(=C\c2cccc(C(F)(F)F)c2)SC(=S)N1c1cccc(Cl)c1	1.08	7.3	/	/	/	/
